Laboratory results taken from PubChem BioAssay (EPA / NIEHS).
Inconclusive results are not listed. Activity calls are given as the source filed them. How the source made its calls: active means hit-call score of the fitted dose curve at least 0.9, where 1 is the maximum; inconclusive means response in the unintended direction; inactive means score below 0.9.

The compounds below were run on rat Monoamine Oxidase, MAO-A, Peripheral (MAOAP), gene 29253 (assay: NVS_ENZ_rMAOAP: NovaScreen (NVS) Enzymatic Assay for rat Monoamine Oxidase, MAO-A, Peripheral (MAOAP) (AID 2283237)).
Method: NVS_ENZ_rMAOAP is a biochemical, single-readout assay that uses extracted gene-proteins from Rat liver mitochondrial membranes in a tissue-based cell-free assay. Measurements were taken 1.17 hours after chemical dosing in a 96-well plate.NVS_ENZ_rMAOAP is one of one assay component(s) measured or calculated from the NVS_ENZ_rMAOAP assay. It is designed to make measurements of enzyme activity, a form of enzyme reporter, as detected with scintillation counting signals by Lysate-based radiodetection technology.Data from the assay component NVS_ENZ_rMAOAP was analyzed into 1 assay endpoint. This assay endpoint, NVS_ENZ_rMAOAP, was analyzed in the positive analysis fitting direction relative to DMSO as the negative control and baseline of activity. Using a type of enzyme reporter, loss-of-signal activity can be used to understand changes in the enzymatic activity as they relate to the gene Maoa. Furthermore, this assay endpoint can be referred to as a primary readout, because this assay has produced multiple assay endpoints where this one serves a enzymatic activity function. To generalize the intended target to other relatable targets, this assay endpoint is annotated to the oxidoreductase intended target family, where the subfamily is monoamine oxidase.
Binding assays used specific radioligands (tritiated, iodinated) with non-radioactive competitive displacement ligands in agonist or antagonist protocols (as indicated) and various reference compounds and inhibitors to titrate specific binding to receptors and transporters. Most enzyme assays (CYPs, kinases, phosphatases, proteases, HDACs) used recombinant protein and specific substrates (fluorescence mostly, some colorimetric and radioactive) and inhibitors, followed by a biochemical separation of substrate and product. All assays for the biochemical HTS were initially run in duplicate at a single concentration (10 uM for CYP450 assays and 25 uM for all others). […] Each assay was run with positive and negative controls, and concurrent controls on every plate. The follow-up (secondary) screen tested active chemical-pairs in concentration series, as well as a few additional assays not tested in the primary screen, some selected negative inactives, and several cases re-run in the concentration series for confirmatory purposes.

SMILES | AC50 | outcome
O=C(c1ccc(O)cc1O)c1ccc(O)cc1O | 0.935 µM (active) | –
Fc1ccccc1[C@@H](F)COC1CCC(Nc2ncnc3[nH]ncc23)CC1 (stereo not given in full) | – | inactive
Nc1nc(N)c2nc(CNc3ccc(C(=O)N[C@@H](CCC(=O)O)C(=O)O)cc3)cnc2n1 | 38.7 µM (active) | –
CN(C)c1ccc(N=NS(=O)(=O)O)cc1 | 21.1 µM (active) | –
COCCOCCOC | 39.7 µM (active) | –
NCC1(Cc2noc(=O)[nH]2)CCCCC1 | – | inactive
N=C(N)c1ccc(OCCCCCOc2ccc(C(=N)N)cc2)cc1 | 0.504 µM (active) | –
O=c1c(-c2ccc(O)cc2)coc2cc(O)cc(O)c12 | 3.49 µM (active) | –
Cc1cc(SC2=C(O)C[C@@](CCc3ccc(N)cc3)(C(C)C)OC2=O)c(C(C)(C)C)cc1CO | – | inactive
CCCCC(CC)C(=O)OCCOCCOCCOC(=O)C(CC)CCCC (stereo not given) | – | inactive
N#CSCSc1nc2ccccc2s1 | 25 µM (active) | –
CC(C)(c1ccc(O)cc1)c1ccc(O)cc1 | – | inactive
CCCOc1sc(C(=O)N2CCC(c3cc(CN)ccc3F)CC2)c(C)c1Br | 2.6 µM (active) | –
C[C@]12CC[C@@H]3c4ccc(O)cc4CC[C@H]3[C@@H]1CCC2=O | – | inactive
Cc1cc(CCN2CCN(c3nsc4ccccc34)CC2)cc2c1NC(=O)CC2(C)C | – | inactive
O=NO | 33.9 µM (active) | –
CSC(=O)c1cccc2nnsc12 | – | inactive
CC(C)C(=O)Nc1ccc([N+](=O)[O-])c(C(F)(F)F)c1 | 10.4 µM (active) | –
CC[C@H](C)C(=O)O[C@H]1C[C@H](O)C=C2C=C[C@H](C)[C@H](CC[C@@H](O)C[C@@H](O)CC(=O)O)[C@H]21 | – | inactive
CCCOC(=O)NCCCN(C)C | – | inactive

SMILES | AC50 | outcome
CCN(CC)CCNc1ccc(CNC=O)c2sc3ccc(OC)cc3c(=O)c12 | 9.35 µM (active) | –
Nc1ccc2c(c1)C(=O)c1ccccc1C2=O | 6.14 µM (active) | –
O=c1ccc2ccccc2o1 | 6.56 µM (active) | –
CCc1cc(SCc2sc(-c3ccc(C(F)(F)F)cc3)nc2CN2CCN(c3ccc(OC)cc3)CC2)ccc1OCC(=O)O | 25 µM (active) | –
O=Cc1ccccc1C=O | – | inactive
Oc1ccc2c(c1)-c1ccccc1C2 | 4.45 µM (active) | –
Cc1c(C(=O)O)c(O)cc2c1C(=O)c1c(O)c([C@@H]3O[C@H](CO)[C@@H](O)[C@H](O)[C@H]3O)c(O)c(O)c1C2=O | – | inactive
CCOC(=O)COc1cc(-n2ncc(C(F)(F)F)c(C)c2=O)c(F)cc1Cl | – | inactive
CCCN(CCC)c1c([N+](=O)[O-])cc(C(F)(F)F)c(N)c1[N+](=O)[O-] | – | inactive
CNS(=O)(=O)c1cc(C(=O)N2CCC(CCN3C4CCC3CC(n3c(C)nc5ccccc53)C4)(c3cccc(F)c3)CC2)c(Cl)cc1F (stereo not given) | – | inactive
Oc1ccc2ccccc2c1 | 12.9 µM (active) | –
COc1ccc2cc(S(=O)(=O)N[C@H](CC(=O)N[C@H](Cc3ccc(CN4[C@H](C)CCC[C@@H]4C)cc3)C(=O)N(C)C(C)C)c3ccc4c(c3)OCO4)ccc2c1 | 36 µM (active) | –
Nc1cccc(N)c1 | – | inactive
CCCCCCc1ccc(O)cc1O | 25 µM (active) | –
CN(C[C@@H](CC[N+]12CCC(C3CCCCC3)(CC1)CC2)c1ccc(Cl)c(Cl)c1)C(=O)c1cc(C(F)(F)F)cc(C(F)(F)F)c1 | 36.8 µM (active) | –
Clc1cc(Cl)c2c(c1)N=C1CCCCCN1C2 | 4.96 µM (active) | –
NCc1cccc(C2CCN(C(=O)c3ccc(C#Cc4ccccc4F)o3)CC2)c1 | 3.57 µM (active) | –
Nc1cccc2c(N)cccc12 | 25 µM (active) | –
Oc1cc2ccccc2c2ccccc12 | 3 µM (active) | –
O=C(O)c1cccc(C(=O)O)c1 | – | inactive
